# Compounds without any hit were thinned out: in the full panel of roughly 83,000, 20% have a hit.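 Percent growth is the endpoint: 0 to 100 indicates growth inhibition (40 means 60% inhibition), 0 means no net growth, and negative values indicate cell death.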 Values without a mark were called inactive. Activity calls are given as the source filed them. The calls were made as follows: active = growth percent below 10; inactive = the rest.
# Key:
# Assay in all cases: NCI-60 one-dose screen, 48 h (100 = growth as untreated, 0 = no growth, -100 = all killed)
# Conditions in all cases: 10 µM unless noted
# [1] = tested on: HCT-15 colon
# [2] = tested on: HT29 colon
# [3] = tested on: SNB-75 CNS
# [4] = tested on: SNB-19 CNS
# [5] = tested on: U251 CNS
# [6] = tested on: PC-3 prostate
# [7] = tested on: SK-MEL-5 melanoma
# [8] = tested on: UACC-62 melanoma
# [9] = tested on: LOX IMVI melanoma
# [10] = tested on: SK-MEL-28 melanoma
# [11] = tested on: SK-MEL-2 melanoma
# [12] = tested on: EKVX NSCLC
# [13] = tested on: SN12C renal
# [14] = tested on: UO-31 renal
# [15] = tested on: TK-10 renal
# [16] = tested on: ACHN renal
# [17] = tested on: CAKI-1 renal
# [18] = tested on: A498 renal
# [19] = tested on: CCRF-CEM leukemia
# [20] = tested on: MOLT-4 leukemia
Structure (SMILES),growth [1],growth [2],growth [3],growth [4],growth [5],growth [6],growth [7],growth [8],growth [9],growth [10],growth [11],growth [12],growth [13],growth [14],growth [15],growth [16],growth [17],growth [18],growth [19],growth [20]
C#CCOc1cccc(Nc2ncnc3cc(NC(=O)CCl)ccc23)c1,-53.5% (active),-78.9% (active),-49.9% (active),-88% (active),-78.9% (active),-83.8% (active),-93.8% (active),-73.9% (active),-67.3% (active),-30.6% (active),-55.3% (active),-49.1% (active),-83.5% (active),-88.7% (active),-85% (active),-84.1% (active),-57.7% (active),-25.6% (active),-46.9% (active),-35.4% (active)
COCCn1cc(-c2nc(-c3c[nH]c4ncccc34)cs2)c2ccccc21,20.3%,50.2%,47.2%,88.6%,72%,33.2%,34.3%,64.4%,66.9%,89.4%,77.5%,16.4%,77.8%,41%,36.2%,67.6%,62.7%,44.7%,56.6%,48.7%
Cc1c2ncccc2nc2[nH]c3ccc(OCCN(C)C)cc3c12,15.7%,5.4% (active),63%,15.3%,20.3%,12.1%,47%,35.2%,18%,78.5%,33.7%,49.2%,13.9%,19.1%,31%,10.6%,63.3%,79.9%,6.43% (active),9.61% (active)
OC1(c2ccccc2)c2ccccc2N(c2ccccc2)c2ccc(Cl)cc21 (stereo not given),-44.2% (active),-77.5% (active),-57.6% (active),-91.6% (active),-87.9% (active),-75.1% (active),-97.6% (active),-92% (active),-93.6% (active),-97.1% (active),-72.1% (active),-81.8% (active),-81.6% (active),-95% (active),-95.5% (active),-99.5% (active),-9.02% (active),-62.6% (active),-13% (active),1.26% (active)
Cn1c(=O)[nH]c(=O)c2nc3c(nc21)-c1ccccc1C3=O,102%,101%,88.9%,98.1%,106%,95.8%,98.5%,91.2%,95.9%,97.4%,103%,95%,96.6%,83.8%,102%,94.2%,89.9%,95.2%,106%,105%
COC(=O)/C=C1/SC(=Nc2ccc(F)cc2)N(CCc2c[nH]c3ccc(O)cc23)C1=O,23.6%,36.7%,43.2%,46.6%,25.6%,33.3%,44.9%,23.5%,-10.7% (active),51.8%,-0.819% (active),55.9%,42.5%,46.4%,84%,33.8%,52.1%,49.8%,3.69% (active),0.14% (active)
O=C(c1cccc(N2CCOCC2)n1)c1c[nH]c2ccccc12,95.7%,105%,82%,99.4%,91.7%,83.5%,93.8%,82.8%,93%,98.6%,103%,76.3%,89.9%,66.9%,120%,86.5%,76%,85.2%,97.2%,100%
Cc1ccc2cnc(N)c(C#Cc3cc(C(=O)Nc4ccc(CN5CCN(C)CC5)c(C(F)(F)F)c4)cnc3C)c2c1,-40.5% (active),-62.7% (active),-17.1% (active),17.4%,-80.7% (active),-86.9% (active),26.8%,7.26% (active),-71% (active),-84.9% (active),6.23% (active),12.6%,2.6% (active),-82% (active),39.7%,-100% (active),-35.7% (active),-75.9% (active),-34.8% (active),-5.68% (active)
CCCc1cc(=O)oc2c(C(=O)CC(C)C)c(O)c(CC=C(C)C)c(O)c12,16.9%,57.3%,52.6%,21.5%,22.5%,6.87% (active),-45.8% (active),-1.35% (active),33.8%,26.3%,14.1%,13.7%,11.6%,20%,27.4%,27.5%,11.1%,-16.3% (active),12.9%,19.1%
CC(C)=CC(=O)N[C@H]1CC[C@]2(C)C3CC[C@]4(C)C(C(C)N(C)C)=CCC4C3CCC2[C@H]1O (stereo not given in full),-36.5% (active),2.01% (active),65%,100%,51.5%,37.7%,-76.1% (active),-25.1% (active),-59.1% (active),-72.5% (active),106%,57.7%,70.1%,-48% (active),85.7%,58.6%,79.4%,66.1%,13.4%,48.1%
CCOC(=O)c1c(C)nc2c(c1N)C(=O)C(=O)N2Cc1ccc(OC)cc1,22.7%,26.5%,30%,80%,38.1%,47.9%,81%,53.3%,61.1%,76.7%,113%,90.9%,82.6%,59.6%,96%,66.3%,83.3%,90.4%,59.1%,101%
COC(=O)/C(CCC=C(C)C)=C1\[C@@H](OC(C)=O)C[C@@]2(C)[C@H]1C/C(=N/O)[C@H]1[C@@]3(C)CC/C(=N\O)[C@@H](C)[C@@H]3CC[C@@]12C,88.4%,107%,86.9%,88.9%,91.5%,70.9%,98.9%,93.7%,78.1%,111%,96.7%,100%,95.1%,77.5%,119%,102%,76.1%,111%,87.3%,72.1%
ClCCn1cnc2c(SCc3ccccc3)ncnc21,33.5%,41.2%,73.9%,50.5%,39.8%,38.4%,57.3%,46.1%,22.3%,78.5%,120%,77.2%,57.5%,65.2%,83.5%,49.4%,3.9% (active),81.6%,62.8%,45.8%
c1cc(OCCN2CCCCC2)ccc1CNc1ccc2nc(CCC3CCCCC3)[nH]c2c1,-13.9% (active),8.7% (active),68.1%,62%,-11.8% (active),44.9%,-99.4% (active),53.5%,-82% (active),-86.6% (active),-11.3% (active),75.8%,64.4%,-30.4% (active),80.1%,45.4%,-28.5% (active),10.5%,5.76% (active),7.66% (active)
O=c1ccc2ccc(OCCN3CCCCC3)cc2o1,108%,98.9%,105%,104%,103%,23.5%,107%,94.1%,101%,102%,101%,101%,95.9%,80.8%,104%,104%,104%,85%,0.515% (active),7.74% (active)
N#Cc1c(-c2ccccc2)nc2c(c(-c3ccc(Cl)cc3)nn2-c2ccccc2)c1-c1ccc([N+](=O)[O-])cc1,99.4%,93.5%,88.3%,90.9%,95.3%,88.7%,99.2%,86.5%,94.7%,102%,104%,103%,105%,81.2%,121%,97.5%,79%,99.7%,90.6%,97.1%
